Records with an inconclusive call do not appear. Active and inactive are the calls of the source. The call rests on the fitted dose curve; in most records, active means well fitted curve in the direction sought with a large enough effect; inconclusive means small, poorly fitted or top-dose-only effect, or another doubt; inactive means no such curve, though single readings can be large; an effect the other way counts as inactive or inconclusive.
Experiments:
[1] = qHTS of pediatric cancer cell lines to identify multiple opportunities for drug repurposing: Primary screen for Saos-2 cells (AID 1347097); further: nearly all actives have a fitted effect of over 40% in size; further: potency means the concentration at half of the fitted maximal effect; on activity change, negative = cytotoxic: on the % scale 0 is the no-effect control and ±100 the full control effect
How it was run: (§1)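 Phenotypic viability qHTS, 48 h compound exposure, CellTiter-Glo luminescence read-out; multi-concentration dosing so that potency and efficacy derive directly from the primary screen's curves.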

[2] = qHTS of pediatric cancer cell lines to identify multiple opportunities for drug repurposing: Primary screen for NB1643 cells (AID 1347099); further: nearly all actives have a fitted effect of over 50% in size; further: potency means the concentration at half of the fitted maximal effect;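 on activity change, negative = cytotoxic: plate controls were DMSO neutral control for no effect and bortezomib positive control for full effect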
How it was run: as §1

[3] = qHTS of pediatric cancer cell lines to identify multiple opportunities for drug repurposing: Primary screen for LAN-5 cells (AID 1347100); further: potency means the concentration at half of the fitted maximal effect;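 on activity change, negative = cytotoxic: plate controls were DMSO neutral control for no effect and bortezomib positive control for full effect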
How it was run: (§2)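 Viability after 48 h compound treatment at 37C, 500-1,000 cells/well, read as ATP luminescence with CellTiter-Glo. Primary screens used 11-point (MIPE, 0.78 nM-46 µM) or 8-point (NPC, 0.59 nM-46 µM) final concentrations; follow-up screens used 11-point dilutions.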

[4] = qHTS of pediatric cancer cell lines to identify multiple opportunities for drug repurposing: Primary screen for BT-12 cells (AID 1347101); further: nearly all actives have a fitted effect of over 25% in size; further: potency means the concentration at half of the fitted maximal effect;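 on activity change, negative = cytotoxic: plate controls were DMSO for no effect and bortezomib positive control for full effect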
How it was run: (§3)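 Cells (500-1,000/well) rested 5 h, then received compounds for 48 h; metabolically active cells were measured by CellTiter-Glo luminescence. Final concentrations spanned up to 46 µM (MIPE, 11-point) or 0.59 nM-46 µM (NPC, 8-point) in primary screens, 11-point in follow-ups.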

[5] = qHTS of pediatric cancer cell lines to identify multiple opportunities for drug repurposing: Primary screen for Rh18 cells (AID 1347102); further: nearly all actives have a fitted effect of over 65% in size; further: potency means the concentration at half of the fitted maximal effect; on activity change, negative = cytotoxic: on the % scale 0 is the no-effect control and ±100 the full control effect
How it was run: as §2

[6] = qHTS of pediatric cancer cell lines to identify multiple opportunities for drug repurposing: Primary screen for OHS-50 cells (AID 1347103); further: nearly all actives have a fitted effect of over 40% in size; further: potency means the concentration at half of the fitted maximal effect;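 on activity change, negative = cytotoxic: plate controls were DMSO neutral control for no effect and bortezomib positive control for full effect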
How it was run: as §3

[7] = qHTS of pediatric cancer cell lines to identify multiple opportunities for drug repurposing: Primary screen for RD cells (AID 1347104); further: nearly all actives have a fitted effect of over 55% in size; further: potency means the concentration at half of the fitted maximal effect;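 on activity change, negative = cytotoxic: plate controls were DMSO for no effect and bortezomib for full effect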
How it was run: as §1

[8] = qHTS of pediatric cancer cell lines to identify multiple opportunities for drug repurposing: Primary screen for MG 63 (6-TG R) cells (AID 1347105); further: nearly all actives have a fitted effect of over 50% in size; further: potency means the concentration at half of the fitted maximal effect; on activity change, negative = cytotoxic: on the % scale 0 is the no-effect control and ±100 the full control effect
How it was run: as §1

[9] = qHTS of pediatric cancer cell lines to identify multiple opportunities for drug repurposing: Primary screen for control Hh wild type fibroblast cells (AID 1347106);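 further: series mostly up to about 46 µM; on the % scale 0 is the no-effect control and ±100 the full control effect; a drop in luminescence marks cytotoxicity and a rise apparent proliferation; nearly all actives have a fitted effect of over 55% in size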
How it was run: as §2

[10] = qHTS of pediatric cancer cell lines to identify multiple opportunities for drug repurposing: Primary screen for Rh41 cells (AID 1347108); further: nearly all actives have a fitted effect of over 70% in size; further: potency means the concentration at half of the fitted maximal effect;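 on activity change, negative = cytotoxic: series mostly up to about 46 µM; luminescence drop marks cytotoxic hits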
How it was run: as §1

[11] = qHTS of pediatric cancer cell lines to identify multiple opportunities for drug repurposing: Primary screen for Rh30 cells (AID 1347107); further: series mostly up to about 46 µM; on the % scale 0 is the no-effect control and ±100 the full control effect; nearly all actives have a fitted effect of over 75% in size
How it was run: as §2

[12] = qHTS of pediatric cancer cell lines to identify multiple opportunities for drug repurposing: Primary screen for SK-N-SH cells (AID 1347098);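 further: DMSO served as neutral control and bortezomib at 2.3 µM as positive control; on the % scale 0 is the no-effect control and ±100 the full control effect; nearly all actives have a fitted effect of over 65% in size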
How it was run: as §3

[13] = qHTS of pediatric cancer cell lines to identify multiple opportunities for drug repurposing: Confirmatory screen for NB1643 cells (AID 1347109);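 further: plate controls were DMSO for no effect and bortezomib for full effect; nearly all actives have a fitted effect of over 45% in size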
How it was run: as §2

[14] = qHTS of pediatric cancer cell lines to identify multiple opportunities for drug repurposing: Confirmatory screen for A673 cells (AID 1347110); further: potency means the concentration at half of the fitted maximal effect; nearly all actives have a fitted effect of over 65% in size
How it was run: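 Viability was read as ATP luminescence (CellTiter-Glo) after 48 h of compound exposure at 37 C in A673 cells seeded at 500-1,000/well. Titrations reached 46 uM final, with 11 points in the confirmatory screen. Concentration-response curves were fitted directly.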

[15] = qHTS of pediatric cancer cell lines to identify multiple opportunities for drug repurposing: Confirmatory screen for SK-N-MC cells (AID 1347111);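 further: potency means the concentration at half of the fitted maximal effect; cells exposed to compound for 48 h before the readout; nearly all actives have a fitted effect of over 70% in size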
How it was run: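 SK-N-MC cells at 500-1,000 cells/well in growth media were pre-incubated 5 h, then exposed to compounds at 11-point dilutions for 48 h at 37 degrees C, 5% CO2. Viability was read as CellTiter-Glo luminescence.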

[16] = qHTS of pediatric cancer cell lines to identify multiple opportunities for drug repurposing: Confirmatory screen for BT-12 cells (AID 1347112); further: on the % scale 0 is the no-effect control and ±100 the full control effect; nearly all actives have a fitted effect of over 55% in size
How it was run: as §2

[17] = qHTS of pediatric cancer cell lines to identify multiple opportunities for drug repurposing: Confirmatory screen for LAN-5 cells (AID 1347113); further: nearly all actives have a fitted effect of over 65% in size
How it was run: as §2

[18] = qHTS of pediatric cancer cell lines to identify multiple opportunities for drug repurposing: Confirmatory screen for DAOY cells (AID 1347114)
How it was run: (§4)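 Viability measured as metabolically active cells via CellTiter-Glo luminescence following 48 hours of compound exposure, 11-point dilutions in confirmatory testing. 500-1,000 cells/well plated 5 hours before dosing; controls were DMSO and 2.3 µM bortezomib.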

[19] = qHTS of pediatric cancer cell lines to identify multiple opportunities for drug repurposing: Confirmatory screen for NB-EBc1 cells (AID 1347115); further: potency means the concentration at half of the fitted maximal effect; nearly all actives have a fitted effect of over 45% in size
How it was run: as §2

[20] = qHTS of pediatric cancer cell lines to identify multiple opportunities for drug repurposing: Confirmatory screen for SJ-GBM2 cells (AID 1347116);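 further: plate controls were DMSO for no effect and bortezomib for full effect; nearly all actives have a fitted effect of over 60% in size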
How it was run: as §4

[O-][n+]1cccc(CO)c1
inactive: Potency [1] | Potency [2] | Potency [3] | Potency [4] | Potency [5] | Potency [6] | Potency [7] | Potency [8] | outcome [9] | Potency [10]

CN1[C@@H]2CC[C@H]1CC(OC(=O)C(O)c1ccccc1)C2 (some centres not stated)
inactive: Potency [1] | Potency [2] | Potency [4] | Potency [5] | Potency [6] | Potency [7] | Potency [8] | outcome [9] | outcome [11] | Potency [10]

C[C@H](NC(CCc1ccccc1)C(=O)O)C(=O)N1CCC[C@H]1C(=O)O (some centres not stated)
inactive: Potency [1] | Potency [2] | Potency [3] | Potency [4] | Potency [5] | Potency [6] | Potency [7] | Potency [8] | outcome [9] | outcome [11] | Potency [10]

CCN(CC)CCNC(=O)c1c(C)[nH]c(/C=C2\C(=O)Nc3ccc(F)cc32)c1C
inactive: Potency [12]
active: Potency [1] 21.1 µM | Potency [3] 11.9 µM | Potency [4] 21.9 µM | Potency [6] 1.23 µM | Potency [8] 21.1 µM | Potency [10] 21.1 µM

CC[N+](CC)(CC)CCOc1ccc(/C=C/c2ccccc2)cc1
active: Potency [1] 23.7 µM | Potency [2] 13.3 µM | Potency [4] 3.47 µM | Potency [5] 7.5 µM | Potency [7] 15 µM

N[C@@H](CSSC[C@H](N)C(=O)O)C(=O)O
inactive: activity change, negative = cytotoxic [1] -6.38% [at 0.597 µM] | activity change, negative = cytotoxic [2] -5.83% [at 0.597 µM] | activity change, negative = cytotoxic [3] 6.24% [at 0.597 µM] | activity change, negative = cytotoxic [4] 5.67% [at 0.745 µM] | activity change, negative = cytotoxic [5] 0.304% [at 0.597 µM] | activity change, negative = cytotoxic [7] 5.61% [at 0.597 µM] | activity change, negative = cytotoxic [8] 0.733% [at 0.597 µM] | activity change, negative = cytotoxic [9] 21.8% [at 0.597 µM] | activity change, negative = cytotoxic [11] 12% [at 0.597 µM] | activity change, negative = cytotoxic [10] 8.25% [at 0.597 µM]

OC[C@H]1O[C@@H](O[C@@H]2[C@@H](CO)O[C@](O)(CO)[C@H]2O)[C@H](O)[C@@H](O)[C@H]1O
inactive: Potency [1] | Potency [12] | Potency [2] | Potency [4] | Potency [7] | Potency [8] | outcome [9] | Potency [10]

CNCC(O)c1ccc(O)c(O)c1 (configuration not stated)
inactive: Potency [2] | Potency [3] | Potency [4] | Potency [7] | Potency [8] | outcome [9] | Potency [10]
active: Potency [1] 26.6 µM

Nc1cc(=O)[nH]c(N)n1
inactive: Potency [1] | Potency [2] | Potency [3] | Potency [4] | Potency [5] | Potency [6] | Potency [7] | Potency [8] | outcome [9] | outcome [11] | Potency [10]

C[C@H]1O[C@@H](n2cc(F)c(=O)[nH]c2=O)[C@H](O)[C@@H]1O
inactive: Potency [1] | Potency [2] | Potency [4] | Potency [5] | Potency [6] | Potency [7] | Potency [8] | outcome [9] | outcome [11] | Potency [10]

CCCCCCCCCCCCCCCCCCOCC(O)CO (configuration not stated)
inactive: Potency [1] | Potency [12] | Potency [2] | Potency [4] | Potency [7] | Potency [8] | outcome [9] | Potency [10]

O=C(Oc1ccccc1C(=O)O)c1ccccc1O
inactive: Potency [1] | Potency [2] | Potency [3] | Potency [4] | Potency [5] | Potency [7] | Potency [8] | outcome [9] | Potency [10]

CCOc1nc2cccc(C(=O)O)c2n1Cc1ccc(-c2ccccc2-c2nn[nH]n2)cc1
inactive: Potency [1] | Potency [2] | Potency [3] | Potency [4] | Potency [5] | Potency [6] | Potency [7] | Potency [8] | outcome [9] | outcome [11] | Potency [10]

CN(C)CCCO[C@@H]1[C@H]2OC(C)(C)O[C@H]2O[C@@H]1C(O)CO (some centres not stated)
inactive: Potency [1] | Potency [2] | Potency [3] | Potency [4] | Potency [5] | Potency [6] | Potency [7] | Potency [8] | outcome [9] | outcome [11] | Potency [10]

O=C(O)c1ccccc1-c1ccc(C(F)(F)F)cc1
inactive: Potency [1] | Potency [2] | Potency [3] | Potency [4] | Potency [6] | Potency [7] | Potency [8] | outcome [9] | outcome [11] | Potency [10]

CCCCCCCCCCCCCCCC(=O)NCCO
inactive: Potency [1] | Potency [2] | Potency [3] | Potency [4] | Potency [5] | Potency [6] | Potency [7] | Potency [8] | outcome [9] | outcome [11] | Potency [10]

Cc1ccc2nc(N)[nH]c(=O)c2c1Sc1ccncc1
inactive: Potency [12] | Potency [2] | Potency [5] | outcome [9] | Potency [13] | Potency [16] | Potency [17] | outcome [18] | Potency [20]
active: Potency [1] 13.3 µM | Potency [14] 0.465 µM | Potency [15] 2.08 µM | Potency [19] 11.7 µM

NC(=O)NNc1ccccc1
inactive: Potency [12] | Potency [2] | Potency [3] | Potency [4] | Potency [5] | Potency [6] | Potency [7] | outcome [9] | outcome [11] | Potency [10]

c1ccc2c(CC3=NCCN3)cccc2c1
inactive: Potency [12] | Potency [2] | Potency [3] | Potency [5] | Potency [7] | Potency [8] | outcome [9] | outcome [11] | Potency [10]
